According to PubChem BioAssay (EPA / NIEHS):
“And” between values parts separate entries of the source, which are not always exact repeats. Identical values can stand only once. The source made the active and inactive calls. How the source made its calls: active means hit-call score of the fitted dose curve at least 0.9, where 1 is the maximum; inactive means score below 0.9.

read-out: CD69, CD69 (gene 969); assay: BSK_IMphg_CD69: BioMAP Diversity Plus: IMphg Assay for CD69 Biomarker Activity (AID 2284257); details: primary human endothelial cells with macrophages
In short: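 Readout is ELISA for CD69 in primary human venular endothelial cell/macrophage co-culture, taken at 24 h post-dosing. SRB staining of parallel cultures gauged overt cytotoxicity; signal increase versus DMSO defined activity.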

SMILES | outcome
O=C(O)C(F)(F)C(F)(F)C(F)(F)C(F)(F)C(F)(F)C(F)(F)C(F)(F)C(F)(F)C(F)(F)C(F)(F)F | inactive
O=C(O)C(F)(F)C(F)(F)C(F)(F)C(F)(F)C(F)(F)C(F)(F)F | inactive
O=C(O)CCC(F)(C(F)(F)F)C(F)(F)F | inactive

read-out: Eotaxin 3, CCL26 (gene 10344); assay: BSK_BF4T_Eotaxin3: BioMAP Diversity Plus: BF4T Assay for Eotaxin 3 Biomarker Activity (AID 2284258); details: primary human bronchial epithelial cells with fibroblasts
In short: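 ELISA measurement of Eotaxin-3 after 24 h chemical exposure in a bronchial epithelial/dermal fibroblast co-culture, with DMSO as baseline. Parallel SRB staining (0.1% SRB after 10% TCA fixation, 560 nm) flagged overt cytotoxicity.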

SMILES | AC50 | outcome
O=C(O)C(F)(F)C(F)(F)C(F)(F)C(F)(F)C(F)(F)C(F)(F)C(F)(F)C(F)(F)C(F)(F)C(F)(F)F | 3.14 µM (active) and 3.33 µM (active) | –
O=C(O)C(F)(F)C(F)(F)C(F)(F)C(F)(F)C(F)(F)C(F)(F)F | – | inactive
O=C(O)CCC(F)(C(F)(F)F)C(F)(F)F | – | inactive

read-out: Monocyte Chemoattractant Protein-1 (MCP1), CCL2 (gene 6347); assay: BSK_BF4T_MCP1: BioMAP Diversity Plus: BF4T Assay for Monocyte Chemoattractant Protein-1 (MCP1) Biomarker Activity (AID 2284259); details: primary human bronchial epithelial cells with fibroblasts
In short: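 MCP-1 ELISA readout taken 24 h after dosing in the BF4T system (bronchial epithelial cells plus dermal fibroblasts). Parallel SRB total-protein staining flagged cytotoxicity; DMSO served as baseline, positive fitting direction.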

SMILES | AC50 | outcome
O=C(O)C(F)(F)C(F)(F)C(F)(F)C(F)(F)C(F)(F)C(F)(F)C(F)(F)C(F)(F)C(F)(F)C(F)(F)F | 5.55 µM (active) and 5.18 µM (active) | –
O=C(O)C(F)(F)C(F)(F)C(F)(F)C(F)(F)C(F)(F)C(F)(F)F | – | inactive
O=C(O)CCC(F)(C(F)(F)F)C(F)(F)F | – | inactive

read-out: Intercellular Adhesion Molecule 1 (ICAM1), ICAM1 (gene 3383); assay: BSK_BF4T_ICAM1: BioMAP Diversity Plus: BF4T Assay for Intercellular Adhesion Molecule 1 (ICAM1) Biomarker Activity (AID 2284260); details: primary human bronchial epithelial cells with fibroblasts
Experimental: BSK_BF4T is a cell-based, multiplexed-readout assay that uses bronchial epithelial cells and dermal fibroblasts, a human vascular primary cell, with measurements taken at 24 hours after chemical dosing in a microplate: 96-well plate.BSK_BF4T_ICAM1 is an assay component measured in the BSK_BF4T assay. It measures ICAM-1 antibody related to regulation of gene expression using ELISA technology.Data from the assay component BSK_BF4T_ICAM1 was analyzed at the endpoint, BSK_BF4T_ICAM1, in the positive analysis fitting direction relative to DMSO as the negative control and baseline of activity. Using a type of binding reporter, gain or loss-of-signal activity can be used to understand protein changes. To generalize the intended target to other relatable targets, this assay endpoint is annotated to the 'cell adhesion molecules' intended target family, where the subfamily is 'Immunoglobulin CAM'.
The levels of cell surface (or secreted, indicated by the prefix "s") biomarker endpoints were measured by ELISA. Overt cytotoxicity to cells in confluent adherent cultures (all systems other than the BT system) was assessed by measuring total protein levels using sulforhodamine B (SRB) staining in parallel cultures at the time of biomarker measurements, indicated as SRB endpoints. For proliferation assays for adherent cell types, individual cell types are cultured at sub-confluence and relative cell numbers quantified by SRB staining at time points optimized for each system (48 h: 3C and CASM3C systems; 72 h: BT and HDF3CGF systems; 96 h: SAg system). SRB was performed by staining cells with 0.1% SRB after fixation with 10% TCA and reading wells at 560 nm.Viability and proliferation of PBMC (T cells) was quantified by Alamar Blue reduction for the SAg and BT systems. […] Then, Alamar Blue (20 uL/well) (Invitrogen, Cat DAL1100) was added for 6 h, and the plates were read with a fluorescence microplate reader at 546/580 nm (excitation/emission). […] Plates were read after 6 h.

SMILES | AC50 | outcome
O=C(O)C(F)(F)C(F)(F)C(F)(F)C(F)(F)C(F)(F)C(F)(F)C(F)(F)C(F)(F)C(F)(F)C(F)(F)F | 5.15 µM (active) and 4.51 µM (active) | –
O=C(O)C(F)(F)C(F)(F)C(F)(F)C(F)(F)C(F)(F)C(F)(F)F | – | inactive
O=C(O)CCC(F)(C(F)(F)F)C(F)(F)F | – | inactive

read-out: Interleukin-8 (IL8), CXCL8 (gene 3576); assay: BSK_MyoF_IL8: BioMAP Diversity Plus: MyoF Assay for Interleukin-8 (IL8) Biomarker Activity (AID 2284261); details: primary human lung fibroblasts
In short: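 Lung fibroblasts (human primary) → chemical exposure → 24 h → IL-8 measured by ELISA. Signal increase scored versus DMSO control.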

SMILES | outcome | AC50
CC(C)c1ccc(CO)cc1 | inactive | –
COC[C@H](C)N(C(=O)CCl)c1c(C)csc1C | inactive | –
O=C(O)C(F)(F)C(F)(F)C(F)(F)C(F)(F)C(F)(F)C(F)(F)C(F)(F)C(F)(F)C(F)(F)C(F)(F)F | – | 6.34 µM (active) and 6.43 µM (active)
CCCCC(CC)CO[N+](=O)[O-] (stereo not drawn) | inactive | –
CCOC(=O)/C=C(C)/C=C/C[C@@H](C)CCCC(C)C | inactive | –
CC(C)CCCCCCOC(=O)c1ccccc1C(=O)OCCCCCCC(C)C | inactive | –
Nc1ncc([N+](=O)[O-])s1 | inactive | –
O=Cc1cccc(Oc2ccccc2)c1 | inactive | –
CCSC(C)CC1CC(=O)C(C(CC)=NOC/C=C/Cl)=C(O)C1 (stereo not drawn) | inactive | –
COP(=S)(OC)Oc1ccc(Sc2ccc(OP(=S)(OC)OC)cc2)cc1 | – | 20 µM (active)
BrCCBr | inactive | –
Nc1ccc(-c2ccc(N)c(Cl)c2)cc1Cl | – | 2.04 µM (active)
CC1(C)Cc2cccc(O)c2O1 | inactive | –
CC(=O)C(Cl)C(=O)N(C)C (stereo not drawn) | inactive | –
CCOP(=S)(OCC)SCCS(=O)(=O)CC | inactive | –
Nc1cccc2ccccc12 | – | 11.4 µM (active)
CCNc1nc(NC(C)(C)C)nc(SC)n1 | inactive | –
O=C(OC1CCCCC1)c1ccccc1C(=O)OC1CCCCC1 | – | 5.72 µM (active)

SMILES | outcome | AC50
NC(=S)Nc1ccccc1 | inactive | –
C(=NC1CCCCC1)=NC1CCCCC1 | – | 33.1 µM (active)
Oc1ccc(-c2ccccc2)cc1 | inactive | –
OCc1ccco1 | inactive | –
O=S(=O)(c1ccc(Cl)cc1)c1ccc(Cl)cc1 | inactive | –
COc1cc(OC)nc(NC(=O)NS(=O)(=O)c2ncccc2C(=O)N(C)C)n1 | inactive | –
COP(=S)(OC)Oc1ccc(S(=O)(=O)N(C)C)cc1 | inactive | –
CCCCCCCCC(=O)NCc1ccc(O)c(OC)c1 | inactive | –
O=C(O)C(F)(F)C(F)(F)C(F)(F)C(F)(F)C(F)(F)C(F)(F)F | inactive | –
O=C(O)CCC(F)(C(F)(F)F)C(F)(F)F | inactive | –
COP(=S)(OC)Oc1cc(Cl)c(Cl)cc1Cl | – | 4.59 µM (active)
ClC(Cl)=C(Cl)C(Cl)=C(Cl)Cl | – | 15.1 µM (active)
ClC1=C(Cl)[C@]2(Cl)[C@H]3[C@H]([C@H]4C=C[C@H]3C4)[C@@]1(Cl)C2(Cl)Cl | – | 2.92 µM (active)
Oc1c(I)cc(I)cc1I | – | 3.55 µM (active)
COP(=S)(OC)Oc1c(Cl)cc(C)cc1Cl | inactive | –
O=[N+]([O-])c1ccc2c3c(cccc13)CC2 | inactive | –
CCOP(=S)(OCC)Oc1ccc(S(C)=O)cc1 (stereo not drawn) | inactive | –
COC(=O)c1sccc1S(=O)(=O)NC(=O)Nc1nc(C)nc(OC)n1 | inactive | –
